This passage reports binding signal results from publication PMC4081100, “A DNA-binding-site landscape and regulatory network analysis for NAC transcription factors in Arabidopsis thaliana”.

Holding throughout (experiment): universal protein binding microarray (PBM); transcription factors of Arabidopsis thaliana; high values mean tight binding
Holding throughout (settings): protein: recombinant; tags: GST; chain copies: 2; dsDNA, one strand shown

The target in assay [1] is T1, GST-ANAC092(1-176) (Arabidopsis thaliana, UniProt Q9FKA0 1-176).
T1 sequence: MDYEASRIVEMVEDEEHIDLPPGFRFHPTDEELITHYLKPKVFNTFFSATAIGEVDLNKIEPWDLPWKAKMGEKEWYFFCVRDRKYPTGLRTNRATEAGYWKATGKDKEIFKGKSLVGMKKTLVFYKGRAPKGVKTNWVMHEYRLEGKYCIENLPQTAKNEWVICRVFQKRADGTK
The procedure, abridged: (§1)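 Binding is expressed as the normalised enrichment score (E-score). Proteins carrying a GST tag, whether NAC-domain, full-length or DNA-binding-domain forms, were induced in cells, and zinc acetate was added for zinc-finger proteins. After purification on glutathione–Sepharose 4B and quantification by A280 or anti-GST western blot, each was applied in duplicate at 200 to 500 nM final to custom all-10-mer Agilent 4 × 180K arrays made double-stranded by primer extension. Gapped and ungapped 8-mers were scored.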

For assay [2], the target named is T2, GST-ANAC019 NAC domain (Arabidopsis thaliana, UniProt Q9C932 14-162).
T2 sequence: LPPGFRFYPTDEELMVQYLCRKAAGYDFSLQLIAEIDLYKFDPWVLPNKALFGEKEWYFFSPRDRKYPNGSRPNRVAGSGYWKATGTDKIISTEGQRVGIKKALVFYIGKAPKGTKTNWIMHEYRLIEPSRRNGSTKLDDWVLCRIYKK
An outline of the steps:
as §1

The target in assay [3] is T3, GST-ANAC055(1-171) (Arabidopsis thaliana, UniProt Q9LDY8 1-171).
T3 sequence: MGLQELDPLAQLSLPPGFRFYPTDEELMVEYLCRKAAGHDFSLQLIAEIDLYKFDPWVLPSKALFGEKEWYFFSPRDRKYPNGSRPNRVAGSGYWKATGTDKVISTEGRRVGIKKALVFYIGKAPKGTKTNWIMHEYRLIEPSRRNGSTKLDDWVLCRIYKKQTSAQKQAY
The procedure, abridged: as §1

Assay [4] deals with T4, GST-ATAF1 NAC domain (Arabidopsis thaliana, UniProt Q39013 7-158).
T4 sequence: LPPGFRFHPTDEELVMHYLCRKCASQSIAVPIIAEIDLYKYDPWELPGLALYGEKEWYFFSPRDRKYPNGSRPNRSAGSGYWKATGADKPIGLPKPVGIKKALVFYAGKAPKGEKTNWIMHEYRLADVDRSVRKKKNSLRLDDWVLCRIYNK
An outline of the steps: as §1

Assay [5] has as its target T5, GST-ANAC092(1-285) full length (Arabidopsis thaliana, UniProt Q9FKA0 1-285).
T5 sequence: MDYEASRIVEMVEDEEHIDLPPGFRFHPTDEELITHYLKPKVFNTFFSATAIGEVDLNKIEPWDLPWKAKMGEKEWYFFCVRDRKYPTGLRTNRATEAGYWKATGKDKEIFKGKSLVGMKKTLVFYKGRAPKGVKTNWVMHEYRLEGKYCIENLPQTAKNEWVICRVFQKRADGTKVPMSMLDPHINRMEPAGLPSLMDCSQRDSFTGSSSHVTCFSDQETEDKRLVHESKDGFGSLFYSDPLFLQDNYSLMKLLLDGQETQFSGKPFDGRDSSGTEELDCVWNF
The procedure, abridged: as §1

In assay [6] the target is T6, GST-NAP(1-166) (Arabidopsis thaliana, UniProt O49255 1-166).
T6 sequence: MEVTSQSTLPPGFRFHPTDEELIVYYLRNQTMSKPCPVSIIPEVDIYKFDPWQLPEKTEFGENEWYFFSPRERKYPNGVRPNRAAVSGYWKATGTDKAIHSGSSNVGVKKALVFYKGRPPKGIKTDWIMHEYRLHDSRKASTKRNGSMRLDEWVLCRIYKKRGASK
An outline of the steps: as §1

Assay [7] deals with T7, GST-NST2(1-184) (Arabidopsis thaliana, UniProt Q9M274 1-184).
T7 sequence: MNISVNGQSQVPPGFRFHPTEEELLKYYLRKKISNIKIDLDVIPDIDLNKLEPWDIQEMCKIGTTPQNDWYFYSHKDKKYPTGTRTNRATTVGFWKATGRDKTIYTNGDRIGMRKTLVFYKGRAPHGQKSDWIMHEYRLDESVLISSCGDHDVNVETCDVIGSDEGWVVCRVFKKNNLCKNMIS
An outline of the steps:
as §1

Assay [8] deals with T8, GST-SND1(1-203) (Arabidopsis thaliana, UniProt Q9LPI7 1-203).
T8 sequence: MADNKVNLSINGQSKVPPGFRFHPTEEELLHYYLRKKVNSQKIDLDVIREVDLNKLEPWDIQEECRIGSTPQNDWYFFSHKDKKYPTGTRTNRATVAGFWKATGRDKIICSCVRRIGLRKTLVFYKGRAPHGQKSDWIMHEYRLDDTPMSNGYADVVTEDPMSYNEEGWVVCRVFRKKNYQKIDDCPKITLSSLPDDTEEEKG
The procedure, abridged: as §1

Assay [9] addresses T9, GST-VND3 NAC domain (Arabidopsis thaliana, UniProt Q9FH59 12-162).
T9 sequence: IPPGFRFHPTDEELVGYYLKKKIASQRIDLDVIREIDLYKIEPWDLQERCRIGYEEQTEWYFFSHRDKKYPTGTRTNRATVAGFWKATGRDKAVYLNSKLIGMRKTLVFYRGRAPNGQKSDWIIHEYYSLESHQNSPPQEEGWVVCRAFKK
The procedure, abridged:
as §1

Assay [10] has as its target T10, GST-VND7 NAC domain (Arabidopsis thaliana, UniProt Q9C8W9 9-158).
T10 sequence: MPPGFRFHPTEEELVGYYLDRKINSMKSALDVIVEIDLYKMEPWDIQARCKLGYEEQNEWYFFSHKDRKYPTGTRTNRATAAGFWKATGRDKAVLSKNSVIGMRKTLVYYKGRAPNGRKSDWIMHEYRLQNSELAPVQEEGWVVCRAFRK
An outline of the steps: as §1

Assay [11] addresses GST-NTL6(1-168) (Arabidopsis thaliana, UniProt Q9SCK6 1-168). An outline of the steps:
as §1

Assay [12] addresses T11, GST-NTL8 NAC domain (Arabidopsis thaliana, UniProt Q9XIN7 14-156).
T11 sequence: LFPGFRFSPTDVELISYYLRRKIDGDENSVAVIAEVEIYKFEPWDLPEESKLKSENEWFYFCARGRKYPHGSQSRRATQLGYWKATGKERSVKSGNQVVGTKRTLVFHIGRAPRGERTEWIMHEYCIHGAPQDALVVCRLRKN
The procedure, abridged: as §1

Chain of GST-NTL6(1-168) (Q9SCK6 1-168): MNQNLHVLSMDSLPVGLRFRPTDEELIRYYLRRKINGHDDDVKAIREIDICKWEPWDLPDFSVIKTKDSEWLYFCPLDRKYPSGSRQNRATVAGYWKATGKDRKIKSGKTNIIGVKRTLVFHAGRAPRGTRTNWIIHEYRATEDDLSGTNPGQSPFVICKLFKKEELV

Consider ATACACGC, for which the binding signal in assay [1] turned out to be 0.39 E-score; in assay [2], 0.19 E-score; in [3], 0.185 E-score; in [4], 0.21 E-score; in assay [5], 0.423 E-score; in [6], 0.256 E-score. The binding signal in assay [7] was 0.167 E-score; in assay [8], 0.0978 E-score; in [9] it was 0.167 E-score; in assay [10], 0.0693 E-score.

AACACGGA: the binding signal in assay [1] was 0.298 E-score; in assay [2] it was 0.413 E-score; in assay [3], 0.397 E-score; in assay [4] it was 0.299 E-score; in assay [5], 0.274 E-score; in [6], 0.268 E-score. Besides, the binding signal in assay [7] was 0.173 E-score; in [8] it was 0.0986 E-score; in assay [9], 0.319 E-score; in [10], 0.362 E-score.

With ACACGCAT, the binding signal worked out at 0.462 E-score in assay [1]; 0.346 E-score in [2]; 0.335 E-score in assay [3]; 0.292 E-score in [4]; 0.468 E-score in assay [5]; 0.332 E-score in [6]. Also, the binding signal amounted to 0.242 E-score in [7], 0.295 E-score in assay [8], 0.351 E-score in assay [9] and 0.33 E-score in assay [10].

With ACGTGTAC, the binding signal in assay [1] amounted to 0.328 E-score; in assay [2], 0.309 E-score; in [3], 0.286 E-score; in assay [4] it was 0.279 E-score; in assay [5], 0.413 E-score; in [6], 0.278 E-score. For the same sequence, the binding signal was found to be 0.201 E-score in assay [7], 0.204 E-score in [8], 0.267 E-score in assay [9] and 0.206 E-score in assay [10].

For CACACGTC, the binding signal in assay [1] came to 0.33 E-score; in assay [2], 0.214 E-score; in assay [3] it was 0.221 E-score; in [4], 0.248 E-score; in assay [5] it was 0.405 E-score; in assay [6] it was 0.172 E-score. Moreover, the binding signal came out at 0.079 E-score in assay [7], 0.157 E-score in assay [8], 0.199 E-score in assay [9] and 0.176 E-score in assay [10].

In the case of AAGGGAAA, the binding signal came out at 0.195 E-score in assay [1]; 0.166 E-score in [11]; 0.166 E-score in assay [4]; 0.0848 E-score in assay [5]; 0.476 E-score in assay [12]; 0.117 E-score in assay [8]. In addition, the binding signal stood at 0.0609 E-score in assay [9] and 0.0885 E-score in assay [10].

As to AGAGGAAA, the binding signal turned out to be 0.115 E-score in assay [1]; 0.126 E-score in [11]; 0.0666 E-score in [4]; 0.0695 E-score in assay [5]; 0.45 E-score in assay [12]; 0.144 E-score in assay [8]. Further, the binding signal worked out at 0.0951 E-score in assay [9] and 0.0583 E-score in assay [10].

With ACGTACGC, the binding signal turned out to be 0.212 E-score in [1]; 0.202 E-score in [2]; 0.16 E-score in assay [3]; 0.26 E-score in assay [4]; 0.402 E-score in assay [5]; 0.274 E-score in assay [6]. For the same sequence, the binding signal in assay [7] was determined as 0.193 E-score; in assay [8], 0.253 E-score; in [9], 0.252 E-score; in assay [10], 0.209 E-score.

Take GCGTGTGA: the binding signal came out at 0.374 E-score in assay [1]; 0.191 E-score in assay [2]; 0.23 E-score in assay [3]; 0.226 E-score in [4]; 0.419 E-score in [5]; 0.145 E-score in assay [6]. Further, the binding signal in assay [7] was determined as 0.189 E-score; in assay [8] it was 0.17 E-score; in assay [9], 0.14 E-score; in assay [10], 0.0819 E-score.

Turning to CACGCCAC, the binding signal amounted to 0.481 E-score in [1]; 0.33 E-score in assay [2]; 0.268 E-score in assay [3]; 0.293 E-score in [4]; 0.488 E-score in [5]; 0.292 E-score in assay [6]. Besides, the binding signal in [7] worked out at 0.298 E-score; in assay [8], 0.386 E-score; in assay [9], 0.168 E-score; in assay [10], 0.271 E-score.

Consider ACGCCAAC, for which the binding signal turned out to be 0.404 E-score in [1]; 0.116 E-score in [2]; 0.175 E-score in [3]; 0.159 E-score in assay [4]; 0.436 E-score in [5]; 0.0544 E-score in assay [6]. Further, the binding signal in [7] is 0.227 E-score; in [8] it was 0.379 E-score; in [9], 0.0688 E-score; in assay [10] it was 0.118 E-score.

Regarding GTACGGAA, the binding signal stood at 0.349 E-score in assay [1]; 0.458 E-score in [2]; 0.43 E-score in assay [3]; 0.369 E-score in [4]; 0.376 E-score in assay [5]; 0.396 E-score in assay [6]. The binding signal in assay [7] turned out to be 0.138 E-score; in [8], 0.221 E-score; in [9], 0.42 E-score; in assay [10] it was 0.425 E-score.

With AAACACGC, the binding signal in assay [1] is 0.415 E-score; in assay [2] it was 0.261 E-score; in assay [3], 0.262 E-score; in assay [4], 0.233 E-score; in [5] it was 0.442 E-score; in [6], 0.225 E-score. Further, the binding signal in assay [7] was 0.198 E-score; in [8], 0.259 E-score; in assay [9], 0.201 E-score; in assay [10], 0.21 E-score.

Consider ATACGGCA, for which the binding signal in [1] is 0.419 E-score; in [2], 0.361 E-score; in [3], 0.353 E-score; in assay [4], 0.365 E-score; in assay [5], 0.433 E-score; in assay [6], 0.411 E-score. Besides, the binding signal in assay [7] came to 0.0642 E-score; in assay [8], 0.228 E-score; in assay [9], 0.414 E-score; in assay [10] it was 0.44 E-score.

As to ATTTCGTG, the binding signal turned out to be 0.389 E-score in assay [1]; 0.174 E-score in [2]; 0.22 E-score in [3]; 0.154 E-score in [4]; 0.422 E-score in assay [5]; 0.133 E-score in assay [6]. The binding signal in [7] was found to be 0.136 E-score; in assay [8] it was 0.109 E-score; in assay [9], 0.191 E-score; in assay [10], 0.157 E-score.
